Inconclusive results are not listed. A call without a number means that no potency is given here. The source made the active and inactive calls. The call rests on the fitted dose curve.
Columns and labels:
[1] = Cytotoxicity counterscreen for inhibitors of SARS-CoV-2 cell entry (AID 1645845); further: nearly all actives have a fitted effect of over 50% in size
Outline: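 HEK293-ACE2 cells (Expi293F stably expressing human ACE2) seeded overnight, then compound for 1 h plus 48 h at 37C. Viability as ATP content by luminescence; normalized to wells with cells and media-only wells.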

[2] = Primary qHTS to identify inhibitors of SARS-CoV-2 cell entry (AID 1645846); conditions: activity change, negative = inhibition: at 57.1 µM (top of the series) unless noted; further: nearly all actives have a fitted effect of over 45% in size
Outline: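 Data are normalized to wells receiving SARS-CoV-2-S pseudoparticles and those given bald particles. Entry signal was luciferase luminescence in stable hACE2 Expi293F cells, 48 hr post-infection, after 1 hr compound pretreatment.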

O=C(O)CCCc1ccccc1
Potency [1]: inactive
Potency [2]: inactive

CN(C)CCOC(C)(c1ccccc1)c1ccccn1 (centres undefined)
Potency [1]: inactive
activity change, negative = inhibition [2]: 2.27%

CC(C)(C)NC(=O)[C@@H]1CN(Cc2cccnc2)CCN1C[C@@H](O)C[C@@H](Cc1ccccc1)C(=O)N[C@H]1c2ccccc2C[C@H]1O
Potency [1]: inactive
activity change, negative = inhibition [2]: 4.24%

CN1C(CCl)Nc2cc(Cl)c(S(N)(=O)=O)cc2S1(=O)=O (centres undefined)
Potency [1]: inactive
Potency [2]: inactive

CNCCc1ccccn1
Potency [1]: inactive
Potency [2]: inactive

CC(=O)CCCCn1c(=O)c2c(ncn2C)n(C)c1=O
Potency [1]: inactive
Potency [2]: inactive

C[N+]1(C)CCC(OC(=O)C(O)(c2ccccc2)C2CCCC2)C1 (centres undefined)
Potency [1]: inactive
Potency [2]: inactive

C[C@H]1[C@H](NC(=O)/C(=N/OC(C)(C)C(=O)O)c2csc(N)n2)C(=O)N1S(=O)(=O)O (stereo in doubt)
Potency [1]: inactive
Potency [2]: inactive

Cc1ccc(C(=O)c2cc(O)c(O)c([N+](=O)[O-])c2)cc1
Potency [1]: inactive
activity change, negative = inhibition [2]: -19.3%

O=C(O)CCNC(=O)c1ccc(N=Nc2ccc(O)c(C(=O)O)c2)cc1
Potency [1]: inactive
Potency [2]: inactive

CC(C)(C#N)c1cc(Cn2cncn2)cc(C(C)(C)C#N)c1
Potency [1]: inactive
Potency [2]: inactive

O=c1[nH]cnc2c1ncn2[C@H]1CC[C@@H](CO)O1
Potency [1]: inactive
Potency [2]: inactive

CC(C)NC[C@@H](O)COc1ccc(CC(N)=O)cc1
Potency [1]: inactive
activity change, negative = inhibition [2]: -29.4%

Cn1ccc2cc3c(cc21)CCN3C(=O)Nc1cccnc1
Potency [1]: inactive
activity change, negative = inhibition [2]: -18.3%

NNCCc1ccccc1
Potency [1]: inactive
Potency [2]: inactive

CNC1(C)C2CCC(C2)C1(C)C (centres undefined)
Potency [1]: inactive
Potency [2]: inactive

COc1cc(C(=O)NCc2ccc(OCCN(C)C)cc2)cc(OC)c1OC
Potency [1]: inactive
Potency [2]: inactive
